Experimental findings from the supplement of paper PMC6555819 are described below.

Common to all, as to experiment: PBM binding z-score (relative to random genomic background probes); higher = stronger binding; sequences stand for … in GC…GCGATTGACAGCGTAGAATGAAGG
Assay [1] concerns RARb homodimer (NR concentration 270 nM). An outline of the steps:
(§1)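 Ligand-free nuclear receptor dimers were applied to custom Agilent 4×180K protein-binding microarrays whose double-stranded probes carried direct-repeat seeds, single-nucleotide variants, half-site ablations and random human genomic background sequences in 34-nt variable regions. Incubation lasted 1 h. Binding z-scores were computed against the random background probes from regression-normalized fluorescence.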

Assay [2] has as its system RARg:RXRa (NR concentration 270 nM, RXRa partner concentration 90 nM). An outline of the steps: as §1
Assay [3] relates to RARg homodimer (NR concentration 270 nM). An outline of the steps:
as §1

The subject of assay [4] is RXRa DBDmut IVT, anti-RXR (DBD mutation: RXRa K156A/R161A, NR concentration 90 nM). An outline of the steps: as §1
The test system of assay [5] is RXRa homodimer (NR concentration 180 nM). Summed up: as §1
For assay [6], the system named is THRa:RXRa (NR concentration 90 nM, RXRa partner concentration 90 nM). An outline of the steps: as §1
In assay [7] the test system is THRa homodimer (NR concentration 90 nM). Summed up:
as §1

The test system of assay [8] is VDR homodimer (NR concentration 270 nM). An outline of the steps:
as §1

On to ATCTATAGGTAAGACTCAGTTCAGTGAAGAACGC, for which the PBM binding z-score in assay [1] came out at 0.556; in assay [2], 0.524; in assay [3], 0.517; in assay [4] it was 0.507; in assay [5] it was 0.24; in assay [6], 0.633. Also, the PBM binding z-score in assay [7] amounted to 0.24; in assay [8], 1.36.
On to GCTCGGATGACAAGGTCAGAGCTTTGTCCGTAGA, for which the PBM binding z-score in assay [1] was 2.57; in assay [2], 2.42; in assay [3], 2.02; in assay [4], 0.22; in assay [5] it was 2.15; in assay [6], 2.5. Further, the PBM binding z-score in assay [7] came out at 1.09; in assay [8], 0.292.
Take CCTACTGGGCCACGAAAAGTCATTGATTCAGTGA: the PBM binding z-score in assay [1] is 0.476; in assay [2], 0.154; in assay [3], 0.301; in assay [4], -0.296; in assay [5] it was -0.0607; in assay [6], -0.0481. The PBM binding z-score is -0.645 in assay [7] and -0.412 in assay [8].
As to CAAACTAGGTCACGAAAGTTCAAAGTCGAATGAC, the PBM binding z-score is 5 in assay [1]; 6.73 in assay [2]; 7.67 in assay [3]; 2.96 in assay [4]; 5.99 in assay [5]; 4.31 in assay [6]. Also, the PBM binding z-score in assay [7] was 1.46; in assay [8], 4.82.
As for AATACAGGGTCATCGTAGGCCAGAGGACGCACAG, the PBM binding z-score worked out at 3.8 in assay [1]; 5.78 in assay [2]; 5.21 in assay [3]; 3.64 in assay [4]; 7.03 in assay [5]; 4.56 in assay [6]. For the same sequence, the figures for the PBM binding z-score in assay [7] and in assay [8] were 1.75 and 3.53, respectively.
For GCTAGCAGGCCATTTGGGCCACTCAATGACGGGC, the PBM binding z-score was -0.576 in assay [1]; -0.489 in assay [2]; 0.0153 in assay [3]; -0.353 in assay [4]; -0.706 in assay [5]; -0.537 in assay [6]. Also, the results for the PBM binding z-score in assay [7] and in assay [8] were -1.01 and -0.669, respectively.
As for AGAACGAGGGCAATGAGTAGATAGCACGGGTGGC, the PBM binding z-score in assay [1] worked out at 0.9; in assay [2] it was 1.33; in assay [3], 1.4; in assay [4] it was 1.67; in assay [5] it was 1.14; in assay [6], 0.671. Further, the PBM binding z-score in assay [7] is -0.3; in assay [8] it was 0.678.
